For test [1], the target named is T1, Inhibitor of nuclear factor kappa-B kinase subunit epsilon (Homo sapiens) (UniProt Q14164).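 Note: reported values are averaged percent inhibition figures against human IKKε.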
T1 sequence (whole entry): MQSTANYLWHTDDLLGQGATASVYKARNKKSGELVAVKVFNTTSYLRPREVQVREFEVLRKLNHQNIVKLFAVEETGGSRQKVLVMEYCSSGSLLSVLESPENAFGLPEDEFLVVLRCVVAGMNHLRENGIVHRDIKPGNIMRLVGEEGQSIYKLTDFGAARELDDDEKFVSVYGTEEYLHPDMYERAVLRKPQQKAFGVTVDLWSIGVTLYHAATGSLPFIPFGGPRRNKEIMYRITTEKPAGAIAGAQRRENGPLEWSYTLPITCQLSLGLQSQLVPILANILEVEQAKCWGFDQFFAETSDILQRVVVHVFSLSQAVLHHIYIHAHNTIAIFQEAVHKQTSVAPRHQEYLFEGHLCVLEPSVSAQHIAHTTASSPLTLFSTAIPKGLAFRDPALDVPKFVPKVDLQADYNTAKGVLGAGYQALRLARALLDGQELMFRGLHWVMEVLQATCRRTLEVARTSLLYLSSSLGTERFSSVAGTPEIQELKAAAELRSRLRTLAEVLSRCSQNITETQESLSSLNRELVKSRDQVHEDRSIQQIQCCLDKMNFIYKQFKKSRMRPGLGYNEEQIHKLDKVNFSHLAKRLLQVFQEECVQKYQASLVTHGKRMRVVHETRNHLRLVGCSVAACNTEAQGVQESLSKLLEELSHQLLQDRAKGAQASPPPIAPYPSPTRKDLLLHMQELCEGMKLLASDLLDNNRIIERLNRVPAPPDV
Conditions: at 1 µM.

The target of test [2] is T2, Serine/threonine-protein kinase Nek1 (Homo sapiens) (UniProt Q96PY6).
T2 sequence (whole entry): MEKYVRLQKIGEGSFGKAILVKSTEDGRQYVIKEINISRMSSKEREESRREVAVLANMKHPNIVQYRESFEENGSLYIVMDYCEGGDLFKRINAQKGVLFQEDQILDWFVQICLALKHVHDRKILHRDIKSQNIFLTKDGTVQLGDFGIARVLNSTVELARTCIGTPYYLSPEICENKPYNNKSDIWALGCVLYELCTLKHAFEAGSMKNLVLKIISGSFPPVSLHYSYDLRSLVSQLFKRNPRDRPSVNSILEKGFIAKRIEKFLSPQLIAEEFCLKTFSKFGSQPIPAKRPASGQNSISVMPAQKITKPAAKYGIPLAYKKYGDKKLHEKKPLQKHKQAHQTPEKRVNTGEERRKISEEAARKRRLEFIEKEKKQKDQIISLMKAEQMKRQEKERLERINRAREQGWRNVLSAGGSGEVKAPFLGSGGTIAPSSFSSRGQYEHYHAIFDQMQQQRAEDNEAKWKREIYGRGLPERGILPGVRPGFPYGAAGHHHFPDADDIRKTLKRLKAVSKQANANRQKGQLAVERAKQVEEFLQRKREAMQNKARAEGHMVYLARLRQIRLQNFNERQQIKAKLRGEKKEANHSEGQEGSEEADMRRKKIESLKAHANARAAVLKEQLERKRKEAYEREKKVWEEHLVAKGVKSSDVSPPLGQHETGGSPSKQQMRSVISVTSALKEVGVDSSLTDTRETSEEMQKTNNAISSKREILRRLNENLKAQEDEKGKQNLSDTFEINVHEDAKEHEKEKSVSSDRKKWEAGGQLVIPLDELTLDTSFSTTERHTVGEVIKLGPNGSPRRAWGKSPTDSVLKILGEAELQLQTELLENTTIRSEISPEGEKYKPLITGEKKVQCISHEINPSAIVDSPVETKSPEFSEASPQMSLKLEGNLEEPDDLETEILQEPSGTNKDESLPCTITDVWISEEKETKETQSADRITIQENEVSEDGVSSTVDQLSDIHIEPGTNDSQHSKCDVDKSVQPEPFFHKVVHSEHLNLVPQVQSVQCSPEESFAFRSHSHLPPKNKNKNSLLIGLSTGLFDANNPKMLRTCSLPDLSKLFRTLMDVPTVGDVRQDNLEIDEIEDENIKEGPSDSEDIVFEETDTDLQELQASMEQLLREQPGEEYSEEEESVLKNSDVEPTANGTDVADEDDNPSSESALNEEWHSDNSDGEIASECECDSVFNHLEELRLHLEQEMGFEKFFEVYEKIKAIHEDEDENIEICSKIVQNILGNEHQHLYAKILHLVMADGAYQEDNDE
Conditions: at 0.1 µM.

Test [3] has as its target T2, Serine/threonine-protein kinase Nek1 (Homo sapiens). Conditions: at 1 µM.
In test [4] the target is T3, Serine/threonine-protein kinase Nek2 (Homo sapiens) (UniProt P51955).
T3 sequence (whole entry): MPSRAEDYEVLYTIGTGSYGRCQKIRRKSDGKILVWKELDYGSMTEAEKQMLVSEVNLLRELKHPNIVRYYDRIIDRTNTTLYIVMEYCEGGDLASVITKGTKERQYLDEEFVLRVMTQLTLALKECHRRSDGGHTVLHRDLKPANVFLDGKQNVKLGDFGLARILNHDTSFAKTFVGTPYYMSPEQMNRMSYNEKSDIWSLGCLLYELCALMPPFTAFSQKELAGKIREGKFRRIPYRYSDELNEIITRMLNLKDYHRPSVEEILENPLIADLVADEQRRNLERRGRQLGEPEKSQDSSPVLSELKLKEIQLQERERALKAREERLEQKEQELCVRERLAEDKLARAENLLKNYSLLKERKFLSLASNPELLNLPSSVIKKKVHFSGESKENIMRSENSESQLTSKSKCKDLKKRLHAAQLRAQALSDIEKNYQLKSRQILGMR
To be noted: at 0.1 µM.

The target in test [5] is T3, Serine/threonine-protein kinase Nek2 (Homo sapiens). Conditions: at 1 µM.
Test [6] has as its target Serine/threonine-protein kinase Nek6 (Homo sapiens) (UniProt Q9HC98). Conditions: at 0.1 µM.
Test [7] has the same target. To be noted: at 1 µM.
Test [8] concerns the target Serine/threonine-protein kinase Nek7 (Homo sapiens) (UniProt Q8TDX7). To be noted: at 0.1 µM.
Test [9] shares this target. To be noted: at 1 µM.
Test [10] concerns the target T4, Serine/threonine-protein kinase Nek9 (Homo sapiens) (UniProt Q8TD19).
T4 sequence (whole entry): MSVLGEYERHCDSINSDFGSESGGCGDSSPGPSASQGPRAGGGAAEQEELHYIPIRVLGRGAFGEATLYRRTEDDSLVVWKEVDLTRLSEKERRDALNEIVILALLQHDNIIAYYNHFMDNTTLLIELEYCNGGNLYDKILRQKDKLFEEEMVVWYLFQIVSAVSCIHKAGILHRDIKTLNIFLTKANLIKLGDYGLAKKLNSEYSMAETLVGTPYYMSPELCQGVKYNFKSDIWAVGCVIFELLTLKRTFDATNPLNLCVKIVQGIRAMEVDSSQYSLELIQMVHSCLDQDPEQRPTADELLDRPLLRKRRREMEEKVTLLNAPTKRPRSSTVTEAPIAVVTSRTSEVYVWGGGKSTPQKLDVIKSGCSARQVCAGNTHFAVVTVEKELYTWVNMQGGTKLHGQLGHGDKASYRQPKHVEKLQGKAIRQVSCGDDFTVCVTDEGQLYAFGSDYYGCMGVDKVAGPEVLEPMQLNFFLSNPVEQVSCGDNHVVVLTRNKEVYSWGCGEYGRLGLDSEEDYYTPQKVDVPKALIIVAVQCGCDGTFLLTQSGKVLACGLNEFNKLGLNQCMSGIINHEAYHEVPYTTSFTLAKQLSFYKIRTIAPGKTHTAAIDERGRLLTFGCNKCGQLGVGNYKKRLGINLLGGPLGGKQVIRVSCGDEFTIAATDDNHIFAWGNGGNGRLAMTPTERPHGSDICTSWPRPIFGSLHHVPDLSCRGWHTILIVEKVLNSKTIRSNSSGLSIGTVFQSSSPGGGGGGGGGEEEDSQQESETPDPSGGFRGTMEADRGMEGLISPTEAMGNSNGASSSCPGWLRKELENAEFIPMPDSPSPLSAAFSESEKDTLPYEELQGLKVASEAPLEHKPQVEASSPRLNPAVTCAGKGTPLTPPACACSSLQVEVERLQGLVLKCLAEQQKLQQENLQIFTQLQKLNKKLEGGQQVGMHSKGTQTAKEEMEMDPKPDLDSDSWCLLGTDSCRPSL
Conditions: at 0.1 µM.

For test [11], the target named is T4, Serine/threonine-protein kinase Nek9 (Homo sapiens). Conditions: at 1 µM.
In test [12] the target is Serine/threonine-protein kinase PLK1 (Homo sapiens) (UniProt P53350). To be noted: at 0.1 µM.
For test [13] the target is unchanged. To be noted: at 1 µM.
The target in test [14] is T5, Dual specificity protein kinase TTK (Homo sapiens) (UniProt P33981).
T5 sequence (whole entry): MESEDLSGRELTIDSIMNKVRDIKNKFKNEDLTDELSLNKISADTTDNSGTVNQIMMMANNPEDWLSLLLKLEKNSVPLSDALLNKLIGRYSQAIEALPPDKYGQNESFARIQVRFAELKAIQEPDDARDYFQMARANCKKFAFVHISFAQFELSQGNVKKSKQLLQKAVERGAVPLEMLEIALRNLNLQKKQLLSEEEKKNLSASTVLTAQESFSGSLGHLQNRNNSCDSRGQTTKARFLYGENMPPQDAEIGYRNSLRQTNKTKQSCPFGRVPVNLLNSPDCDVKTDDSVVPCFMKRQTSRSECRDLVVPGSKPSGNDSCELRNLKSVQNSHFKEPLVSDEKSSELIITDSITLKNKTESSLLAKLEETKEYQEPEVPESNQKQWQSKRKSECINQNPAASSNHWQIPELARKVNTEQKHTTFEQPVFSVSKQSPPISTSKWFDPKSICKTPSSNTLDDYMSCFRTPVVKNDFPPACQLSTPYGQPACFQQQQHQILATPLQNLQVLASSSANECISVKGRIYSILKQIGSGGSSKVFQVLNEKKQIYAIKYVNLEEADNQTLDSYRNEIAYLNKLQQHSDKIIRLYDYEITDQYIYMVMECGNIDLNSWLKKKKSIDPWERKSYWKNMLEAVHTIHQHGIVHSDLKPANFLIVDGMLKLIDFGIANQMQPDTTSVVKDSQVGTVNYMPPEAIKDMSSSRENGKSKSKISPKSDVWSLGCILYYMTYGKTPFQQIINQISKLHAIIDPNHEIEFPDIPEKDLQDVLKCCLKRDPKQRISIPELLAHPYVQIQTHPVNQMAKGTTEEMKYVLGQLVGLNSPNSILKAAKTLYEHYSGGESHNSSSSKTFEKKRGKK
To be noted: at 0.1 µM.

Test [15] concerns T6, Receptor-type tyrosine-protein kinase FLT3 (Homo sapiens), P36888 [D835Y].
T6 sequence (whole entry): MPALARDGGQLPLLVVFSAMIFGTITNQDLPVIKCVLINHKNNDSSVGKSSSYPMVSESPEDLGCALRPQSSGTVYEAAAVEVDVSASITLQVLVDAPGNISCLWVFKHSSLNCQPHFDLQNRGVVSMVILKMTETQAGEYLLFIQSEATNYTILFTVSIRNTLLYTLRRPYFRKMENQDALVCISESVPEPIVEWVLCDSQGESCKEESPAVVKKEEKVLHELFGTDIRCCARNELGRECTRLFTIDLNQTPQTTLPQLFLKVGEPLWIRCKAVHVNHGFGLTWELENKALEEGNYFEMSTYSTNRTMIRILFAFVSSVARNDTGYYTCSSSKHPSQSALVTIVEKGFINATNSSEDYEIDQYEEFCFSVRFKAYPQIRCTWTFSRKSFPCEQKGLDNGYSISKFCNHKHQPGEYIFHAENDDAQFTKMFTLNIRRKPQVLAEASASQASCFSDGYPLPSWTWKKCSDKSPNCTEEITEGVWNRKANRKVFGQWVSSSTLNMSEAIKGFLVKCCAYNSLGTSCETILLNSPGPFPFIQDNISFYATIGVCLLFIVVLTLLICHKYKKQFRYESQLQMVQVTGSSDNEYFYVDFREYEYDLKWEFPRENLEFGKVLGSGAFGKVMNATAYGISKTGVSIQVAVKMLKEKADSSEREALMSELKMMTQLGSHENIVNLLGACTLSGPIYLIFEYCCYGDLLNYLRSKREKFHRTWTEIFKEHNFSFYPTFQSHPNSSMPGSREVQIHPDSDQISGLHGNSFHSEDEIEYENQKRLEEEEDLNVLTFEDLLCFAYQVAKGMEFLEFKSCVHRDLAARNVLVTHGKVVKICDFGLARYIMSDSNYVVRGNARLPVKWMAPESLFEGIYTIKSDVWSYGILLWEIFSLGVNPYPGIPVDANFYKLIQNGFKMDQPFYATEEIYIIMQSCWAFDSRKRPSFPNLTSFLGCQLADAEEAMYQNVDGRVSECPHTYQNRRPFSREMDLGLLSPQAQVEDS
To be noted: at 1 µM.

For test [16], the target named is Vascular endothelial growth factor receptor 3 (Homo sapiens) (UniProt P35916). To be noted: at 0.1 µM.
For test [17] the target is unchanged. To be noted: at 1 µM.
In test [18] the target is Macrophage colony-stimulating factor 1 receptor (Homo sapiens) (UniProt P07333). To be noted: at 0.1 µM.
For test [19] the target is unchanged. Conditions: at 1 µM.
In test [20] the target is Tyrosine-protein kinase Fyn (Homo sapiens) (UniProt P06241). To be noted: at 0.1 µM.
Sequence of Tyrosine-protein kinase Fyn (Homo sapiens) (P06241 2-537 limits assumed): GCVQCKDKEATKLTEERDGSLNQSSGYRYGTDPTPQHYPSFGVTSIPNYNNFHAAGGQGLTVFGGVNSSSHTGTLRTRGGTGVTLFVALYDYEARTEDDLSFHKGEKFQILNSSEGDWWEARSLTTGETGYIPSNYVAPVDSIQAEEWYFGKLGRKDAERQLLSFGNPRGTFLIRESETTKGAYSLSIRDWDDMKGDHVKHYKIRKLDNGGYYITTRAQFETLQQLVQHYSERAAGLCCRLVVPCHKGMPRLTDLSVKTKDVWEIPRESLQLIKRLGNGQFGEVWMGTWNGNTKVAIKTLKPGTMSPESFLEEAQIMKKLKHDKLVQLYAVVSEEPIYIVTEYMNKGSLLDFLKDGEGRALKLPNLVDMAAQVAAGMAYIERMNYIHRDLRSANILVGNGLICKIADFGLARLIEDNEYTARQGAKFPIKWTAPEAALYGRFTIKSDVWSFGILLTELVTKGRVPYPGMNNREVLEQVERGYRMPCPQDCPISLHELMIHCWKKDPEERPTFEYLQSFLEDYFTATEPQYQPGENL

Sequence of Macrophage colony-stimulating factor 1 receptor (Homo sapiens) (P07333 whole entry): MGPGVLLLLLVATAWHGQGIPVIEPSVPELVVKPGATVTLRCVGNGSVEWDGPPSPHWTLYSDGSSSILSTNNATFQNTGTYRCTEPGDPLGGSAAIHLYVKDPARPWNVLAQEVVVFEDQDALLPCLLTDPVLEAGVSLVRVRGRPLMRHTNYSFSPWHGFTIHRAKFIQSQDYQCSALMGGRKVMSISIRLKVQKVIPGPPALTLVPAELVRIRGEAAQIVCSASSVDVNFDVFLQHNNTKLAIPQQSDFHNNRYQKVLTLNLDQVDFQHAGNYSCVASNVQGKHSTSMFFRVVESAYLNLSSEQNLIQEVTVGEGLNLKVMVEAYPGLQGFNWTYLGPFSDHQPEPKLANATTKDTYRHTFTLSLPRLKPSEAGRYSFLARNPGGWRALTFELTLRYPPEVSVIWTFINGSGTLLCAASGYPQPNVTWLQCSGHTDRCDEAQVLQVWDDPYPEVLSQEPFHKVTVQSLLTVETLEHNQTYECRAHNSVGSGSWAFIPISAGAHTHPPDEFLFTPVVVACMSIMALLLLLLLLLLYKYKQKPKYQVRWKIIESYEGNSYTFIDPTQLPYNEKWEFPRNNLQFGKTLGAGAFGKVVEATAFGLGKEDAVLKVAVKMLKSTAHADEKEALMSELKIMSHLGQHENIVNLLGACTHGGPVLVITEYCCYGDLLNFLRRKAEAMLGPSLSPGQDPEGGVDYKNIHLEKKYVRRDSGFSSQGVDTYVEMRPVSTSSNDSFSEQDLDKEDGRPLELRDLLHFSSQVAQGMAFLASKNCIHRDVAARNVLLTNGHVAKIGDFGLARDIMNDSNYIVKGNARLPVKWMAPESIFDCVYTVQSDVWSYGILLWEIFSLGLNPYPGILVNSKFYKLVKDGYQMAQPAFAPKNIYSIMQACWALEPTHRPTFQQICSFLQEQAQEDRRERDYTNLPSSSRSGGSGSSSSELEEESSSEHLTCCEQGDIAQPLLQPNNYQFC
Sequence of Vascular endothelial growth factor receptor 3 (Homo sapiens) (P35916 whole entry): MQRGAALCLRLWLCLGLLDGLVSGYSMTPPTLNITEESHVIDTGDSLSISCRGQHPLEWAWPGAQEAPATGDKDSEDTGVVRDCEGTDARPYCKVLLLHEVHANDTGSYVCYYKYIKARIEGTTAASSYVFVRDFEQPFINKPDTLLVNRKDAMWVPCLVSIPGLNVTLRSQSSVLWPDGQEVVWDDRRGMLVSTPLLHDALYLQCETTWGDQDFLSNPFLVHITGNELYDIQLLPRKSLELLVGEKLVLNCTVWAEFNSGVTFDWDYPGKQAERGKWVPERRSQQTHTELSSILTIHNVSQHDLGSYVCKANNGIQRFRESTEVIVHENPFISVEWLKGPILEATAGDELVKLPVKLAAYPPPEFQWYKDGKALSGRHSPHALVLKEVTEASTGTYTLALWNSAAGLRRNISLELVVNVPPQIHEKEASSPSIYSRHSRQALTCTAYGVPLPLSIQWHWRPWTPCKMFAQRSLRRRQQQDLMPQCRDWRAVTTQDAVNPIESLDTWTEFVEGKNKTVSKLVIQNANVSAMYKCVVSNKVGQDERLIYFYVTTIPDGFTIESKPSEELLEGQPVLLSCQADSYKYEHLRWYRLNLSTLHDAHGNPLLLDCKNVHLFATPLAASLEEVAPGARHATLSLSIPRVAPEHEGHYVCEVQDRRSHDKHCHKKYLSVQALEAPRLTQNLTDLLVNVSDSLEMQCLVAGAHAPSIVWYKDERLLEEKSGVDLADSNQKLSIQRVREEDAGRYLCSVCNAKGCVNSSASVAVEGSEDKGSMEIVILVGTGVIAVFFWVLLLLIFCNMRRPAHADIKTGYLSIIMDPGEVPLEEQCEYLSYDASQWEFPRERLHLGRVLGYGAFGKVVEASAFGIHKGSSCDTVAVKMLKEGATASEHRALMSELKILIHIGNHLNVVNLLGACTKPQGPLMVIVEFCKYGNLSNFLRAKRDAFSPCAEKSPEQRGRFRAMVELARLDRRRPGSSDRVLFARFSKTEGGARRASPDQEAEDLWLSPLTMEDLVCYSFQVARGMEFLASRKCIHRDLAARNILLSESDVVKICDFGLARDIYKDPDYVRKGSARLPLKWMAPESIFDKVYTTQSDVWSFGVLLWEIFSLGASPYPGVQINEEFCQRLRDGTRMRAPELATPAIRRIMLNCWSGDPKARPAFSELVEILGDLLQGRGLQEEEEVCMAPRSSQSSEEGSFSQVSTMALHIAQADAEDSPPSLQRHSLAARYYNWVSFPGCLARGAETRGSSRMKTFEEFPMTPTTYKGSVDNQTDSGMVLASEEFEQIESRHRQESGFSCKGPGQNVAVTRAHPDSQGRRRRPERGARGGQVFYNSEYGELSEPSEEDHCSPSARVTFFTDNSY
Sequence of Serine/threonine-protein kinase PLK1 (Homo sapiens) (P53350 whole entry): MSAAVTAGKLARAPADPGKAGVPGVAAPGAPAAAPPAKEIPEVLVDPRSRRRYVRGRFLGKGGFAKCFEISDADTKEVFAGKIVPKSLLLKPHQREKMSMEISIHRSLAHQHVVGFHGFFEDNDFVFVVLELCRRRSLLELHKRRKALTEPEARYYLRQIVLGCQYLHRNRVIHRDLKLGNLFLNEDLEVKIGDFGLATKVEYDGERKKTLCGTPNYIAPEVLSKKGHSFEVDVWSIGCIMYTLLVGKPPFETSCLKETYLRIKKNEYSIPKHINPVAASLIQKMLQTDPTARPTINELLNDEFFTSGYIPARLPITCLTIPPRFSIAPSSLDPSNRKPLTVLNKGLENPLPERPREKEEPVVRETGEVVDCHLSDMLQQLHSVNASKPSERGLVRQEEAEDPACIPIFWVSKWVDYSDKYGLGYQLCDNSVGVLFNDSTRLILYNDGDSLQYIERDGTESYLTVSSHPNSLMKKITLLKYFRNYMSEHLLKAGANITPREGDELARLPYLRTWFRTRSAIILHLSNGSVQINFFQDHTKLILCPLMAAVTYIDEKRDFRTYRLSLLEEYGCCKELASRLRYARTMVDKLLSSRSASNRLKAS
Sequence of Serine/threonine-protein kinase Nek6 (Homo sapiens) (Q9HC98 whole entry): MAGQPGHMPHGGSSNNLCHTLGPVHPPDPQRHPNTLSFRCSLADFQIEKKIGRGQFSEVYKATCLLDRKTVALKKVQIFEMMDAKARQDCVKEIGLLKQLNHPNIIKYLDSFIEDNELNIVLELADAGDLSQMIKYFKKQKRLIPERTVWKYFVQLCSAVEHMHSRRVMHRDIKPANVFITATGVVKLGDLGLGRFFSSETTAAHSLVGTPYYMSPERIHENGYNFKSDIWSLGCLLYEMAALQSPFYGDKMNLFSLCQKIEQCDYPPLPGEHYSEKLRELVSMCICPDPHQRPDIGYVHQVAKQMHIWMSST
Sequence of Serine/threonine-protein kinase Nek7 (Homo sapiens) (Q8TDX7 whole entry, looked up): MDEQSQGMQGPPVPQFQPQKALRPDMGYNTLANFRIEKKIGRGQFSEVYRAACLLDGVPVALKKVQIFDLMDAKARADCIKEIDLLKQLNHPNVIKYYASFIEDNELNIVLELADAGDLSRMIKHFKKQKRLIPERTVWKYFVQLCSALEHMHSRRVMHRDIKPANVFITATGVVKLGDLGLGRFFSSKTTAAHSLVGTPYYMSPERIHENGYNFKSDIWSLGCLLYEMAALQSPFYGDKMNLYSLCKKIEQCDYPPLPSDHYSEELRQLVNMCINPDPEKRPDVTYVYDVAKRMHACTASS

The inhibition is the relative decrease from the control value, in per cent. As for `CS(=O)(=O)CCNCc1nc(-c2ccc3ncnc(Nc4ccc(OCc5cccc(C(F)(F)F)c5)cc4)c3c2)cs1`, the inhibition in [1] was 2.82%; in [2], 1.67%; in [3], 3.9%; in test [4], 2.86%; in test [5] it was 0.5%; in test [6] it was -0.59%. For the same compound, the inhibition is 2.66% in [7]; 1.6% in test [8]; 5.52% in test [9]; 3.06% in [10]; -0.39% in test [11]; 1.34% in test [12]. Further, the inhibition in test [13] turned out to be 3.51%; in test [14], 3.6%; in test [15], 4.19%; in [16] it was 3.13%; in [17], 2.21%; in [18], 0.88%. Moreover, the inhibition came out at 8.87% in test [19] and 1.59% in [20].

The values are drawn from ChEMBL document CHEMBL1961873, “Compounds: GSK PKIS; Assays: Nanosyn kinase panel” (2012).
